Experimental data from the supplement of paper PMC3414501.
Structures can show the parent of a compound that is named as a salt.

How the values were obtained:
[1] = system: S. cerevisiae SK1 pCDA2-eGFP (USY613), sporulating; test: CDA2-GFP sporulation assay sensitivity score (z-score vs DMSO controls); higher = stronger inhibition of sporulation, active = hit call of the paper;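 note: active if sensitivity score above 5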
[2] = system: S. cerevisiae AD1-9 (efflux-pump deficient), vegetative growth in YPD; test: growth sensitivity score (doubling time z-score vs DMSO controls); higher = slower growth, strongly negative scores also mark growth inhibition (complete suppression), active = hit call of the paper
How it was run: (§1)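 Saccharomyces cerevisiae strains BY4741 and AD1-9 were seeded in rich medium in microtiter plates at an OD600 of 0.065. Compounds were added at a 1:100 dilution of DMSO stock. Optical density was read every 15 min for 24 hours on a Tecan GENios reader. Average doubling time was the time taken to reach a set generation point divided by generation number, and the growth sensitivity score was (compound mean − DMSO-control mean)/DMSO-control SD, using eight DMSO controls per experiment.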

[3] = system: S. cerevisiae BY4741 (wild-type), vegetative growth in YPD; test: as above
How it was run: as §1

[4] = stock concentration (mM, diluted 1:100): 8.2
[5] = stock concentration (mM, diluted 1:100): 8.6
[6] = stock concentration (mM, diluted 1:100): 8.7
[7] = stock concentration (mM, diluted 1:100): 8.9
[8] = stock concentration (mM, diluted 1:100): 9
[9] = stock concentration (mM, diluted 1:100): 9.7
[10] = stock concentration (mM, diluted 1:100): 9.8
[11] = stock concentration (mM, diluted 1:100): 10
[12] = stock concentration (mM, diluted 1:100): 10.1

SMILES: COc1ccc2c(c1)[C@]13CCCC[C@@H]1[C@H](C2)N(C)CC3 [Dextromethorphan hydrobromide]
- CDA2-GFP sporulation assay sensitivity score [1, 4]: 14.1 (active)
- growth sensitivity score [2, 4]: -0.05 (inactive)
- growth sensitivity score [3, 4]: -0.39 (inactive)

SMILES: CCOC(=O)C1(c2ccccc2)CCN(CCC(C#N)(c2ccccc2)c2ccccc2)CC1 [Diphenoxylate]
- CDA2-GFP sporulation assay sensitivity score [1, 5]: 1.47 (inactive)
- growth sensitivity score [2, 5]: 5.75 (active)
- growth sensitivity score [3, 5]: -0.94 (inactive)

SMILES: CC(=O)O[C@H]1C[C@@H]2CC[C@@H]3[C@H](CC[C@@]4(C)[C@H]3C[C@H]([N+]3(C)CCCCC3)[C@@H]4OC(C)=O)[C@@]2(C)C[C@@H]1[N+]1(C)CCCCC1 [Pancuronium]
- CDA2-GFP sporulation assay sensitivity score [1, 6]: 2.51 (inactive)
- growth sensitivity score [2, 6]: -8.57
- growth sensitivity score [3, 6]: -0.39 (inactive)

SMILES: CC(NC(C)(C)C)C(=O)c1cccc(Cl)c1 (centres undefined) [Bupropion hydrochloride]
- CDA2-GFP sporulation assay sensitivity score [1, 6]: 3.2 (inactive)
- growth sensitivity score [2, 6]: -0.08 (inactive)
- growth sensitivity score [3, 6]: -0.87 (inactive)

SMILES: COc1ccc(C(CN(C)C)C2(O)CCCCC2)cc1 (centres undefined) [Venlafaxine hydrochloride]
- CDA2-GFP sporulation assay sensitivity score [1, 7]: -0.02 (inactive)
- growth sensitivity score [2, 7]: -1.06 (inactive)
- growth sensitivity score [3, 7]: -0.63 (inactive)

SMILES: Cc1ncc2n1-c1ccc(Cl)cc1C(c1ccccc1F)=NC2 [Midazolam hydrochloride]
- CDA2-GFP sporulation assay sensitivity score [1, 8]: 6.54 (active)
- growth sensitivity score [2, 8]: 12.1 (active)
- growth sensitivity score [3, 8]: 0.95 (inactive)

SMILES: CN1CCC(c2ccc(F)cc2)C(COc2ccc3c(c2)OCO3)C1 (centres undefined) [Methyl paroxetine]
- CDA2-GFP sporulation assay sensitivity score [1, 9]: 0.37 (inactive)
- growth sensitivity score [2, 9]: 35 (active)
- growth sensitivity score [3, 9]: 2.48 (active)

SMILES: CN1CC[C@]2(c3cccc(O)c3)Cc3nc4ccccc4cc3C[C@H]2C1
- CDA2-GFP sporulation assay sensitivity score [1, 10]: 5.85 (inactive)
- growth sensitivity score [2, 10]: -2.02
- growth sensitivity score [3, 10]: 0.13 (inactive)

SMILES: CN1C(=O)CN=C(c2ccccc2)c2cc([N+](=O)[O-])ccc21 [Nimetazepam]
- CDA2-GFP sporulation assay sensitivity score [1, 11]: -0.53 (inactive)
- growth sensitivity score [2, 11]: 0.79 (inactive)
- growth sensitivity score [3, 11]: -0.45 (inactive)

SMILES: O=C1Nc2ccc(Cl)cc2C(c2ccccc2Cl)=NC1O (centres undefined) [Lorazepam]
- CDA2-GFP sporulation assay sensitivity score [1, 11]: 5 (inactive)
- growth sensitivity score [2, 11]: 2.16 (active)
- growth sensitivity score [3, 11]: -0.91 (inactive)

SMILES: C[C@]12CCC(=O)C[C@@H]1CC[C@@H]1[C@@H]2CC[C@@]2(C)[C@H]1CC[C@]2(C)O [Mestanolone]
- CDA2-GFP sporulation assay sensitivity score [1, 12]: 0.79 (inactive)
- growth sensitivity score [2, 12]: 2.2 (active)
- growth sensitivity score [3, 12]: -0.15 (inactive)

SMILES: Oc1cc2c(cc1O)[C@H]1c3ccccc3CN[C@@H]1CC2
- CDA2-GFP sporulation assay sensitivity score [1, 11]: -1.42 (inactive)
- growth sensitivity score [2, 11]: 0.66 (inactive)
- growth sensitivity score [3, 11]: 0.31 (inactive)

SMILES: C[N+]1(CCC(C(N)=O)(c2ccccc2)c2ccccc2)CCCCC1 [Fenpiverinium bromide]
- CDA2-GFP sporulation assay sensitivity score [1, 12]: 0.3 (inactive)
- growth sensitivity score [2, 12]: -1.25 (inactive)
- growth sensitivity score [3, 12]: -1.06 (inactive)

SMILES: COc1ccc2[nH]cc(C3=CCNCC3)c2c1
- growth sensitivity score [2, 12]: -2.3
- growth sensitivity score [3, 12]: -0.36 (inactive)

SMILES: CCCN1C[C@H](CSC)C[C@@H]2c3cccc4[nH]cc(c34)C[C@H]21 [Pergolide mesylate]
- growth sensitivity score [2, 11]: 3.13 (active)
- growth sensitivity score [3, 11]: 2.05 (active)

SMILES: CCN(CC)CCOC(=O)C(O)(c1ccccc1)c1ccccc1 [Benactyzine hydrochloride]
- CDA2-GFP sporulation assay sensitivity score [1, 11]: 0.09 (inactive)
- growth sensitivity score [2, 11]: -0.44 (inactive)
- growth sensitivity score [3, 11]: -0.83 (inactive)

SMILES: Cc1nnc2n1-c1ccc(Cl)cc1C(c1ccccc1)=NC2 [Alprazolam]
- CDA2-GFP sporulation assay sensitivity score [1, 11]: 0.37 (inactive)
- growth sensitivity score [2, 11]: 5.38 (active)
- growth sensitivity score [3, 11]: 0.23 (inactive)

SMILES: C=C1C[C@@H]2[C@H](CC[C@]3(C)C(=O)CC[C@@H]23)[C@@]2(C)C=CC(=O)C=C12 [Exemestane]
- CDA2-GFP sporulation assay sensitivity score [1, 11]: 7.73 (active)
- growth sensitivity score [2, 11]: 4.58 (active)
- growth sensitivity score [3, 11]: 0.77 (inactive)

SMILES: O=C1CN=C(c2ccccc2)c2cc([N+](=O)[O-])ccc2N1 [Nitrazepam]
- CDA2-GFP sporulation assay sensitivity score [1, 11]: -0.69 (inactive)
- growth sensitivity score [2, 11]: 8.16 (active)
- growth sensitivity score [3, 11]: 2.01 (active)

SMILES: NC1=NC(=O)C(c2ccccc2)O1 (centres undefined) [Pemoline]
- CDA2-GFP sporulation assay sensitivity score [1, 11]: 0.99 (inactive)
- growth sensitivity score [2, 11]: 0.67 (inactive)
- growth sensitivity score [3, 11]: -1.83 (inactive)

SMILES: NCCc1ccccn1 [2-(2-aminoethyl)pyridine]
- CDA2-GFP sporulation assay sensitivity score [1, 11]: -1.07 (inactive)
- growth sensitivity score [2, 11]: -0.62 (inactive)
- growth sensitivity score [3, 11]: -1.35 (inactive)

SMILES: FC(F)(F)c1cccc(N2CCNCC2)c1
- CDA2-GFP sporulation assay sensitivity score [1, 11]: 0.69 (inactive)
- growth sensitivity score [2, 11]: 2.22 (active)
- growth sensitivity score [3, 11]: 1.25 (inactive)
